Source: PubChem BioAssay
PfG6PD inh: PfG6PD enzyme inhibitors, primary screen, biochemical, fluorescence intensity, uHTS. PfGluPho enzyme, NADPH resazurin-diaphorase fluorescence. AID 504690, 2011. hit rate 0.78% among 350,000. inhibition, % at 20 µM;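 active = inhibition reaching at least a set limit at 20 µM in the primary screen, cut at about 59% in these data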
A3G deaminase: APOBEC3G DNA deaminase inhibitors, primary screen, biochemical, fluorescence, single-stranded DNA substrate, uHTS; DNA dC->dU-editing enzyme APOBEC-3G (Homo sapiens), Q9HC16; recombinant A3G, ssDNA deamination FAM/TAMRA fluorescence; inhibition, % at 20 µM; hit rate 0.28% among 330,000; AID 493012, 2011;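 active = inhibition of at least 40% at 20 µM, with no more than 30% in the related APOBEC3A deaminase screen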
Target sequence (Q9HC16 whole entry, looked up): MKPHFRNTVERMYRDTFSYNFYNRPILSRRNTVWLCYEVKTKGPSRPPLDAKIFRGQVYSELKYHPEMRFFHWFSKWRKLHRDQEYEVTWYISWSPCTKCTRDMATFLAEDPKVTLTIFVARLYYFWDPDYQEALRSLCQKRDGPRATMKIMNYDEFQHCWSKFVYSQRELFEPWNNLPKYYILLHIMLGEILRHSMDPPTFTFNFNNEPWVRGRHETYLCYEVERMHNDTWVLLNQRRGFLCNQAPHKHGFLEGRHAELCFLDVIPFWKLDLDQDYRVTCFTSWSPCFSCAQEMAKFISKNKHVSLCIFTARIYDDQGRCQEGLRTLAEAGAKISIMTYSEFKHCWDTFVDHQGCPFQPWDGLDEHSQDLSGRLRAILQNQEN
H9c2 protect: cardioprotection against H2O2-induced cell death, primary screen, uHTS, H9c2 cells, ATPLite luminescence; H9c2 cardiomyocytes, H2O2 injury protection, 2 h; protection from H2O2 cell death, % at 20 µM; hit rate 0.63% among 360,000;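 active = compounds giving at least 50% protection of heart cells from peroxide-induced death in the single-dose screen, raw or plate-pattern-corrected value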
H9c2 TAG inh: inhibitors of triacylglycerol accumulation, primary screen, cell-based, uHTS, fluorescence, H9c2. inhibition, % at 12.5 µM. hit rate 0.66% among 230,000. AID 651582, 2012. H9c2 cells, Nile Red lipid (TAG) fluorescence; cells loaded with 200 µM oleic acid;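 active = pattern-corrected inhibition of lipid staining of at least 50% with the nuclear-stain viability signal not falling by more than 50%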
APOBEC3A inh: APOBEC3A ssDNA deaminase inhibitors, primary screen, selectivity assay for APOBEC3G inhibitor project, biochemical, FAM/TAMRA oligo cleavage fluorescence; AID 493011, 2011; hit rate 0.41% among 330,000; recombinant A3A, FAM/TAMRA ssDNA deamination fluorescence; inhibition, % at 20 µM; DNA dC->dU-editing enzyme APOBEC-3A (Homo sapiens), P31941;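 active = at least 40% inhibition at 20 µM here, with at most 30% in a related deaminase screen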
Target sequence (P31941 whole entry, looked up): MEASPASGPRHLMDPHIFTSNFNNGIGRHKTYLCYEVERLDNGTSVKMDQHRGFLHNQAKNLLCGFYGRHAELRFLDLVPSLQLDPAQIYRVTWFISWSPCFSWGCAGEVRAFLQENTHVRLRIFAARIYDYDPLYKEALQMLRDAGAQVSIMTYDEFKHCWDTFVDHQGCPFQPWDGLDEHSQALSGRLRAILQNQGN
NadD block: inhibitors of S. aureus NadD, primary screen, biochemical, colorimetric, uHTS. Nicotinate-nucleotide adenylyltransferase NadD (Staphylococcus aureus N315). hit rate 0.78% among 360,000. purified NadD enzyme, colorimetric absorbance read-out. inhibition, % at 20 µM; in the data active = inhibition above about 26%
NadD inh conf: inhibitors of S. aureus NadD, confirmation, biochemical, colorimetric, single concentration | shares compounds with NadD block | purified S. aureus NadD, colorimetric enzyme assay | inhibition, % at 20 µM | hit rate 13% among 2,000; in the data active = inhibition mostly above about 42%, no sharp cut-off; inactive = mostly below about 42%
Each line names hits and unclear results; the compound was inactive in the other large screens (follow-up assays come after a bar, where shown). In the library only some 2.9% were active in any assay of this set; here they are far more common.

COc1ccc(NC(=O)c2cccc(N3C(=O)c4ccc(C(=O)Nc5ccc(OC)c(O)c5)cc4C3=O)c2)cc1O	NadD block 44 | NadD inh conf inactive
C=CCn1cnc2c(c1=O)c1nc3ccccc3nc1n2-c1ccc(C)cc1	none (no result: PfG6PD inh, H9c2 protect, H9c2 TAG inh, NadD block)
CC1=C(C(=O)OCC(Br)(Br)Br)C(c2cccc([N+](=O)[O-])c2)NC(=O)N1CCCC(=O)O (stereo unspecified)	none
Cc1ccc(Cn2nc(C)c(C(=O)NCC(c3ccc(F)cc3)N3CCOCC3)c2Cl)cc1 (stereo unspecified)	none
CCCCOC(=O)CSc1nc2ccccc2o1	none
CCc1cc2c(=O)c(-c3cnn(-c4ccccc4)c3)c(C)oc2cc1OCC(=O)Nc1ccc(F)c(F)c1	NadD block 33 | NadD inh conf inactive
O=C(Nc1nc(-c2ccccc2)cs1)c1ccc2c(c1)S(=O)(=O)c1ccccc1C2=O	NadD block 35 | NadD inh conf inactive
O=C(c1cc(Cl)cc(Cl)c1)N1CCC(=O)N([C@H](COCc2ccccc2)Cc2ccccc2)CC1	none (no result: PfG6PD inh, A3G deaminase, H9c2 protect, H9c2 TAG inh, APOBEC3A inh)
OCCC1CN(C2CCN(c3ccccc3F)CC2)CCN1Cc1ccccc1 (stereo unspecified)	none
O=C(N/N=C/c1cn(-c2ccccc2)nc1-c1ccc(F)cc1)c1ccc2c(c1)OCO2	none
Cc1ccc(C2=NNC(=Nc3ccc(F)cc3)SC2)cc1	none (no result: A3G deaminase, APOBEC3A inh)
CCOC(=O)CN1C(=O)S/C(=C/c2ccc(N3CCCCC3)o2)C1=O	none
COc1cc(-c2ccc(Nc3ccccc3C(=O)O)c(OC)c2)ccc1Nc1ccccc1C(=O)O	NadD block 50 (no result: H9c2 TAG inh) | NadD inh conf inactive
CSc1nsc(/C=C/Nc2cccc(Cl)c2)c1C#N	NadD block 32 (no result: H9c2 TAG inh) | NadD inh conf inactive
Cc1ccc(S(=O)(=O)N2CCN(C(=O)Cc3ccc(S(=O)(=O)N4CCOCC4)s3)CC2)cc1	none
CC(C)CC(NC(N)=O)C(=O)OCC(=O)Nc1ccc(OC(F)F)cc1 (stereo unspecified)	none
CCOc1ccc(S(=O)(=O)Nc2nc3ccccc3nc2-n2ccc(=NC(=O)c3cccs3)cc2)cc1	NadD block 26 (no result: H9c2 TAG inh) | NadD inh conf inactive
CCCCCCCCOC(=O)c1c(CSC(=N)N)n(C)c2cc(Br)c(OC(C)=O)cc12	NadD block 42 | NadD inh conf inactive
c1ccc(-c2ccc(C3=Nn4c(nnc4-c4cc(-c5ccccc5)n[nH]4)SC3)cc2)cc1	NadD block 43.7 (no result: H9c2 TAG inh) | NadD inh conf inactive
Cc1cc(C(=O)Nc2nc(-c3ccccn3)cs2)ccc1[N+](=O)[O-]	none
CCc1ccc(C(=O)COC(=O)c2cccc(N3C(=O)c4c(C)nc5ccccc5c4C3=O)c2)cc1	NadD block 36 (no result: H9c2 TAG inh) | NadD inh conf inactive
O=C(NCCCN1CCOCC1)c1ccccc1N1C(=O)[C@@H]2Cc3c([nH]c4ccccc34)C(c3cccc(Cl)c3)N2C1=O (stereo partly specified)	none (no result: H9c2 TAG inh)
Cc1ccc(Cl)cc1N1CCN(S(=O)(=O)c2ccc3[nH]c(=O)c(=O)[nH]c3c2)CC1	NadD block 37 | NadD inh conf 49
Cc1nnc2ccc(-c3ccc(NS(=O)(=O)c4ccc(F)cc4F)cc3)nn12	none
COc1ccc(Cn2c(SCc3ccccc3C)nc3cc(OC)c(OC)cc3c2=N)cc1	H9c2 TAG inh 59, NadD block 30 (no result: PfG6PD inh) | NadD inh conf inactive
O=C(Nc1nc2c(s1)CN(Cc1ccccc1)CC2)c1cccc(S(=O)(=O)N2CCc3ccccc32)c1	NadD block 34 | NadD inh conf inactive
Cc1cccc(NC(=O)CSCC(=O)Nc2cccc3ncccc23)c1	none
O=C(CSc1nnc(-c2cc3ccccc3cc2O)n1Cc1ccco1)N1CCc2ccccc2C1	NadD block 41 (no result: H9c2 TAG inh) | NadD inh conf 54
Cc1cccc2sc(NC(=O)C3CCN(S(=O)(=O)c4cc([N+](=O)[O-])ccc4Cl)CC3)nc12	NadD block 46 (no result: H9c2 TAG inh) | NadD inh conf inactive
CS(=O)(=O)N(CC(=O)N1CCCCCC1)c1cc(Cl)ccc1Cl	none (no result: H9c2 TAG inh)
Cc1noc(C)c1C(=O)Nc1cccc(S(=O)(=O)N2CCCCC2)c1	none
CC(=O)OCC1OC(c2ccccc2)C(OC(C)=O)C(OC(C)=O)C1OC(C)=O (stereo unspecified)	none (no result: H9c2 TAG inh)
Cc1cccc(NCc2ccc(O)c3ncccc23)c1	H9c2 protect 58, NadD block 37 | NadD inh conf inactive
CC(=O)Oc1ccc(C(=O)Nc2ccc(S(=O)(=O)NCC3CCCO3)cc2)cc1 (stereo unspecified)	none (no result: H9c2 TAG inh)
NC(CSC1(c2cccc3ccccc23)c2ccccc2-c2ccccc21)C(=O)O (stereo unspecified)	NadD block 42 (no result: A3G deaminase, APOBEC3A inh) | NadD inh conf 64
CCCNC(=O)Cn1c(=O)/c(=C\c2ccc(-c3cccc([N+](=O)[O-])c3)o2)s/c1=C\C(=O)C(C)(C)C	NadD block 35 (no result: H9c2 TAG inh) | NadD inh conf inactive
Cc1ccc(C(=O)N2CCCCC2)cc1NC1=C(Cl)C(=O)N(Cc2ccccc2)C1=O	none
CCOC(=O)c1ccc(NC(=O)COc2cc(=O)n(CC)c3ccccc23)cc1	none (no result: H9c2 TAG inh)
Cn1c(N)c(C(=O)COC(=O)c2cc(-c3ccccc3)nc3ccccc23)c(=O)n(Cc2ccccc2)c1=O	NadD block 29 | NadD inh conf inactive
O=C(O)/C=C/C(=O)Nc1ccc(Oc2ccccc2)cc1	none
